# Assay outcomes as filed in PubChem BioAssay.
# TrxR1 inh: qHTS Assay for Inhibitors of Mammalian Selenoprotein Thioredoxin Reductase 1 (TrxR1): qHTS; Thioredoxin reductase 1, cytoplasmic (Rattus norvegicus), O89049; recombinant rTrxR1, NADPH fluorescence consumption, selenite substrate; Potency, µM (doses to about 114 µM), without a hit: top-dose activity change, negative = inhibition, actives largely listed as inhibitors; 1% of 390,000 active; also: potency is read from the fitted curve at half-maximal effect; nearly all actives have a fitted effect of over 65% in size
#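 Rat TrxR1 (90 nM in the dispensed reagent) was pre-reduced with 400 uM NADPH for 5 min at room temperature, then incubated with compound for 15 min. After 400 uM selenite was added, NADPH fluorescence (Ex 340/Em 450 nm) was followed for 8 min.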
# USP1-UAF1 inh: Inhibitors of USP1/UAF1: Primary Screen. Ubiquitin carboxyl-terminal hydrolase 1 (Homo sapiens), O94782. recombinant USP1/UAF1, Ub-Rhodamine cleavage fluorescence. Potency, µM (top dose mostly 57.1 µM), inactives show top-dose activity change, negative = inhibition, most hits filed as inhibitors. 0.23% of 390,000 active; also: potency is read from the fitted curve at half-maximal effect; nearly all actives have a fitted effect of over 60% in size
# Target sequence (O94782 whole entry, looked up): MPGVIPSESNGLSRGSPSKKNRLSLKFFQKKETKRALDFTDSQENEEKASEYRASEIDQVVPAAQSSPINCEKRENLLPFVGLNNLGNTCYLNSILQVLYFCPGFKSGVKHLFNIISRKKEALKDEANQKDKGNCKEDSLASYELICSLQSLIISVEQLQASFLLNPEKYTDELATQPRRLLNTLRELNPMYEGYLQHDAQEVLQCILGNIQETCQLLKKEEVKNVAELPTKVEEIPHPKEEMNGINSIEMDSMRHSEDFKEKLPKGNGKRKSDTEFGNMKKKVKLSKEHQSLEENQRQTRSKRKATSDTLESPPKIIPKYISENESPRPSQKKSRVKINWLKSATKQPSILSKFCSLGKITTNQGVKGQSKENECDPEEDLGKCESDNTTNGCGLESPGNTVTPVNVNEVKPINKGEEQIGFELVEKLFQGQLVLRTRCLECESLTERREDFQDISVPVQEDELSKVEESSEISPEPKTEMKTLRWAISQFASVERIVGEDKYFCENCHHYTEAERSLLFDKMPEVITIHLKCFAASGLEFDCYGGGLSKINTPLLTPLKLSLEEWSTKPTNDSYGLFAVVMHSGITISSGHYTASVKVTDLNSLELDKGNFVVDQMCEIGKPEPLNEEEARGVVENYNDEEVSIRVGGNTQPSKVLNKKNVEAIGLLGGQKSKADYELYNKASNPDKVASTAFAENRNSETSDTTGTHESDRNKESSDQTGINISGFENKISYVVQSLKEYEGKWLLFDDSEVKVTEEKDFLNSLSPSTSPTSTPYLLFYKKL
#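 Step one: compound is pinned into 1nM USP1/UAF1 in HEPES pH 7.8 buffer with TCEP. Step two: 15 min room-temperature incubation. Step three: Ub-Rho (150nM final) starts cleavage, tracked by fluorescence over six one-minute reads.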
# GALK inhibitor: qHTS Assay for Inhibitors of Human Galactokinase (GALK) | P51570 | Purified GALK, Kinase-Glo residual ATP luminescence | Potency, µM (highest dose often 57.5 µM), without a hit: top-dose activity change, negative = inhibition, actives largely listed as inhibitors | 0.007% of 270,000 active; also: potency is read from the fitted curve at half-maximal effect
#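 Quantitative HTS: GALK 5 nM, ATP 35 uM, galactose 100 uM, 1 h room temperature, then luciferase-based ATP detection.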
# FBPA coupling cs: qHTS Assay for Inhibitors of Fructose-1,6-bisphosphate Aldolase from Giardia Lamblia: Coupling assay counterscreen. 0.67% of 290,000 active. coupling enzyme system counterscreen, AmpLite Red fluorescence. activity change, negative = inhibition, % at 58.2 µM, hits read low; in the data active = activity change below about -30%
#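 Compounds tested against the coupling enzymes alone at 57.5 uM final; readout was AmpLite Red fluorescence (525/598 nm) after 20 min at RT.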
# TrxR1 substrate: qHTS Assay for Substrates of Mammalian Selenoprotein Thioredoxin Reductase 1 (TrxR1): qHTS | Thioredoxin reductase 1, cytoplasmic (Rattus norvegicus), O89049 | purified TrxR1 substrate turnover, NADPH consumption readout | Potency, µM (top dose mostly 114 µM), inactives show at the top dose activity change, negative = substrate turnover | 0.01% of 390,000 active; also: potency is read from the fitted curve at half-maximal effect; nearly all actives have a fitted effect of over 50% in size
#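 Rat TrxR1, dispensed at 90 nM, was prereduced with 400 uM NADPH (final) for 5 min at ~22 deg C, then incubated with compound 15 min before 400 uM selenite. A first-read NADPH fluorescence drop versus no-compound background flagged substrates.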
# An asterisk follows results filed as active; ? = inconclusive; nt = no result shown; [ ] = another dose, or the depositor's remark. Rows were chosen to be rich in hits. Some 1.5% of all compounds tested hit in one or more screens of this group. Unless noted, calls follow the shape of the dose curve; as a rule, active = well fitted curve in the direction sought with a large enough effect; inconclusive = small, poorly fitted or top-dose-only effect, or another doubt; inactive = no such curve, though single readings can be large; an effect the other way counts as inactive or inconclusive. % is scaled to controls: 0 for no effect and ±100 for the full control effect.
SMILES,TrxR1 inh,USP1-UAF1 inh,GALK inhibitor,FBPA coupling cs,TrxR1 substrate
COc1cc2[nH]c3c(Cl)ncnc3c2cc1OC,-2%,-4%,2%,-43*,-5%
Cc1ccc(Nc2c3c(nc4nncn24)CCC3)cc1,-2%,-22%,nt,nt,5%
Oc1ccc(N2CCN(C(c3ccc(Cl)cc3)c3nnnn3Cc3ccc(F)cc3)CC2)cc1 (stereo not given),6%,nt,nt,nt,0%
Cc1ccc(S(=O)(=O)NCC(=O)N(CCc2ccccc2)CC(=O)NCc2ccco2)cc1,22µM*,-18%,2%,1,2%
O=C(NC1(O)C(=O)c2ccccc2C1=O)c1ccc(C(F)(F)F)cc1,-10%[57.1 µM],16µM*,?,-19,-7%[57.1 µM]
O=C(/C=C/c1cccs1)Nc1sc2c(c1C(=O)O)CCCC2,-18%,-24%,-13%,-11,-16%
CC(C)CN(C)c1ccc(/C=C2\C=Cc3ccccc32)cc1,45µM*,nt,nt,nt,-3%
Oc1cccc2c(CC(O)c3c[nH]c4ccccc34)ccnc12 (stereo not given),-18%,nt,nt,nt,-8%
CCCc1c(C)c2ccc(O)c(CN3CCN(c4ccc(F)cc4)CC3)c2oc1=O,?,?,nt,nt,74%
O=Cc1[nH]c2ccccc2c1N(C(=O)CCl)c1ccc([N+](=O)[O-])cc1,11µM*,-19%,-18%,-1,-6%
CCc1ccc(NC(=O)Cn2c(SCc3ccc(C)cc3)nc3ccncc32)cc1,-15%,nt,nt,nt,-13%
O=C(Nc1ccc2nc(-c3ccco3)[nH]c2c1)c1ccco1,?,-18%,0%,0,-7%
N#Cc1c(-c2ccc(Br)cc2)nc2n(c1=O)CCCS2,-4%,0%,1%,5,-7%
COc1ccc(CCNC(=O)CS(=O)Cc2nc(-c3cccs3)oc2C)cc1OC (stereo not given),40µM*,-12%,-1%,nt,3%
CN(C)C(=O)c1ccc(/C=C/c2ccnc3ccccc23)cc1,-35%,nt,nt,nt,-9%
Cc1ccc(C2C(C(=O)c3cccs3)=C(O)C(=O)N2CCN2CCOCC2)o1 (stereo not given),?,-7%,2%,-2,2%[57.1 µM]
C#CCOCCOCCOCCNc1nc(N2CCN(C(=O)CCCCCCCCCCNC(=O)[C@H](CCCCN)n3cc(CCO)nn3)CC2)nc(N2CCN(C(=O)CCCCCCCCCCNC(=O)[C@@H]([C@H](C)O)n3cc(C)nn3)CC2)n1,50µM*,?,nt,nt,6%
O=C(CNC(=O)C1CCCCC1)OCc1ccccc1,-3%,nt,nt,nt,-6%
CN(C)c1ccc(C=Nc2cnc3ccccc3c2)cc1,40%[0.0914 µM],nt,nt,nt,152%
COc1ccc(NC(=O)/C(Cl)=C(/Cl)S(=O)(=O)Cc2ccc(C)cc2)cn1,2.2µM*,?,0%,1,11%[57.1 µM]
Cc1cc2ccccn2c1C(=O)c1cccc([N+](=O)[O-])c1,23%[57.1 µM],0%,0%,-4,12%[57.1 µM]
CCCCOc1ccc(CC(=O)N(C)O)cc1,13%,nt,nt,nt,7%
O=C1S/C(=C/c2ccc(N3CCOCC3)o2)C(=O)N1Cc1ccc(F)cc1,8.9µM*,14µM*,-3%,nt,-4%
N#Cc1c(-c2ccccc2)nc(SCC(=O)N2c3ccccc3Sc3ccccc32)[nH]c1=O,0%,32µM*,?,13,-5%
Cc1cccc(CS(=O)(=O)c2ncc(Cl)c(C(=O)Nc3c(C)cccc3C)n2)c1,?,?,-3%,nt,10%
SMILES,TrxR1 inh,USP1-UAF1 inh,GALK inhibitor,FBPA coupling cs,TrxR1 substrate
Cc1ccc(C(=O)c2cc(C)sc2N)cc1,2%[57.1 µM],?,2%,2,-1%[57.1 µM]
CCN(CC)CCN(C(=O)CCS(=O)(=O)c1ccccc1)c1nc2cc(C)cc(C)c2s1,14µM*,-23%,0%,-2,12%
CCOc1cccc(C(=O)NC(=S)Nc2cccc(C)c2)c1,5µM*,-7%,0%,2,-6%
Cn1ccc(=S)c2ccccc21,22µM*,-12%,0%,-22,-4%
O=[N+]([O-])c1c(NCCCO)cc(Sc2nc3ccccc3s2)c2nonc12,0.63µM*,?,8%,0,-1%
O=C(CNC(=O)c1cccnc1)c1ccc(F)cc1,0%,nt,nt,nt,-1%
CC(/C=N/NC(=O)c1cc(-c2ccncc2)nc2ccccc12)=C\c1ccco1,?,?,2%,-40*,1%
Cc1ccnc2ccc(N)cc12,13%,nt,nt,nt,6%
CC(C)OC(=O)CC(=O)c1sc2nc3c(cc2c1N)CN(C)CC3,20µM*,-26%,4%,-16,-1%[57.1 µM]
NC(=O)CCN1CCCCC1,4%,-2%,5%,-1,-4%
O=C(/C=C/c1cc(Br)ccc1O)c1ccco1,35µM*,?,-6%,0,-7%
CC(=O)N1CCc2cc(C(=O)CN3CCN(C(=O)c4ccco4)CC3)ccc21,16µM*,-20%,1%,-5,-1%[57.1 µM]
CCOC(=O)C1=NN(N=O)C2(CC(=O)N(c3cc(C)cc(C)c3)C2=O)C1 (stereo not given),16µM*,-3%,-4%,6,3%[57.1 µM]
CCN1C(C(=O)c2ccccc2)=C(OC(=O)COc2ccc(OC)cc2)c2ccccc2S1(=O)=O,13µM*,-21%,nt,nt,5%
CC(=O)c1ccc(OCCCN2CCCCC2)cc1,15%,-15%,1%,1,4%
Cc1cnc2ccccc2c1/C=C/c1ccc(N(C)C)cc1,11%,nt,nt,nt,-1%
O=C(Cc1nc2ccccc2[nH]c1=O)c1ccccc1,9%[57.1 µM],32µM*,7%,-2,2%[57.1 µM]
CCN1C(C(=O)c2ccccc2)=C(OC(=O)COc2ccc(C)cc2)c2ccccc2S1(=O)=O,20µM*,-1%,nt,nt,-12%
CCOc1ccccc1N(CC(=O)NCCSCc1ccco1)S(=O)(=O)c1ccccc1,22µM*,-2%,-2%,-1,-8%
Cc1[nH]n(-c2ccccc2)c(=O)c1C(c1ccccc1[N+](=O)[O-])C(C#N)C#N (stereo not given),?,-21%,nt,3,-4%
